Laboratory results taken from PubChem BioAssay (EPA / NIEHS).
Values joined by “and” are separate entries in the source; they are usually repeats but may differ in a detail not shown here. Equal entries are not always repeated. Results filed as inconclusive are left out. Some compounds were tested as several samples or in several runs, with calls that do not always agree. Active and inactive are the calls of the source. The calls were made as follows: active = hit-call score of the fitted dose curve at least 0.9, where 1 is the maximum; inconclusive = response in the unintended direction; inactive = score below 0.9.

Each molecule was assayed against human Phosphodiesterase 4A1 (PDE4A1), PDE4A (gene 5141) (UniProt P27815) (assay: NVS_ENZ_hPDE4A1: NovaScreen (NVS) Enzymatic Assay for human Phosphodiesterase 4A1 (PDE4A1) (AID 2283191)).
human Phosphodiesterase 4A1 (PDE4A1), PDE4A (gene 5141), sequence (P27815 whole entry, looked up): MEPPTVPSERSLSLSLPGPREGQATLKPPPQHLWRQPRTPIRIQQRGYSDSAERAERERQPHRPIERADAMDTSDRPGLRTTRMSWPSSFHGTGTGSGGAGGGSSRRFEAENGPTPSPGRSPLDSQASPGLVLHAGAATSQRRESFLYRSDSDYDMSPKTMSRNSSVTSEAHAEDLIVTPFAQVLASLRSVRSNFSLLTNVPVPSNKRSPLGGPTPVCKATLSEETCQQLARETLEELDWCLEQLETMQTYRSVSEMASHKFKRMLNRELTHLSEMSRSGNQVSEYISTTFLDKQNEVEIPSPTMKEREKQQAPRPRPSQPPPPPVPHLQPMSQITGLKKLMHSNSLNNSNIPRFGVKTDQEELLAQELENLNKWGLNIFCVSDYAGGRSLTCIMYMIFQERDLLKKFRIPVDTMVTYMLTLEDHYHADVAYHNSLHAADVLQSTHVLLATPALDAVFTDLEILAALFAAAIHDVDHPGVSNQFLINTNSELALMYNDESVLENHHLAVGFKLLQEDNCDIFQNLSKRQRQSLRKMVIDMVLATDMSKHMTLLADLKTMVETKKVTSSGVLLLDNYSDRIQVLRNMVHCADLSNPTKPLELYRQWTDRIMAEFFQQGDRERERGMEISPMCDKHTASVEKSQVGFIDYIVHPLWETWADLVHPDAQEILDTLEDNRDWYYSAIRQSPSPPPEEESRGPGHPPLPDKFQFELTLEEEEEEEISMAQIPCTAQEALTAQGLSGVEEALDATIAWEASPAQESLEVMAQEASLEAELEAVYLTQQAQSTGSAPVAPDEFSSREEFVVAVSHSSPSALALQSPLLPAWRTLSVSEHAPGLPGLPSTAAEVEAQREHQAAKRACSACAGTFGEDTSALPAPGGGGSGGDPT
Summary of the method: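 Cell-free recombinant human PDE4A1 with fluorescent substrate; product separated by electrophoretic mobility shift, 1 h. Screened at 25 uM, then up to 50 uM in concentration-response; loss of signal fitted against DMSO.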
For CC(C)CCCCCCc1ccc(O)cc1, the outcome was “inactive”.
In the case of CSC(=O)c1cccc2nnsc12, the outcome is reported as “inactive”.
With O=C(O)C1(C(=O)Nc2ccc(Cl)cc2Cl)CC1 the AC50 was 24.2 µM (active).
In the case of S=C(S)NCCNC(=S)S.[Mn+2].[S-]C([S-])=NCCN=C([S-])[S-].[Zn+2], the AC50 is reported as 3.82 µM (active) and 3.7 µM (active) and 10.6 µM (active).
With CCNc1nc(N)nc(Cl)n1 the AC50 was 25 µM (active).
For C=CCOC(Cn1ccnc1)c1ccc(Cl)cc1Cl (configuration not stated), the outcome was “inactive”.
In the case of S=C([S-])NCCNC(=S)[S-].[Mn+2], the AC50 is reported as 16.7 µM (active).

Each molecule was assayed against cAMP-dependent protein kinase catalytic subunit alpha (Homo sapiens) (UniProt P17612) (assay: NVS_ENZ_hPKA: NovaScreen (NVS) Enzymatic Assay for human Protein Kinase A (PKA) (AID 2283192)).
Summary of the method: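 Recombinant human PKA with specific fluorescent substrate, product separated by electrophoretic mobility shift, read 1 h after dosing. Primary screen at 25 uM in duplicate; actives then run in concentration-response up to 50 uM, activity relative to DMSO.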
With COC(=O)c1ccccc1S(=O)(=O)NC(=O)Nc1nc(OC(F)F)cc(OC(F)F)n1 the outcome was “inactive”.
With S=C(S)NCCNC(=S)S.[Mn+2].[S-]C([S-])=NCCN=C([S-])[S-].[Zn+2] the AC50 was 20.5 µM (active).
In the case of S=C([S-])NCCNC(=S)[S-].[Mn+2], the AC50 is reported as 25 µM (active).
With O=C(c1ccc(O)cc1O)c1ccc(O)cc1O the outcome was “inactive”.

These molecules were tested against human Phosphodiesterase 5 (PDE5), PDE5A (gene 8654) (UniProt O76074) (assay: NVS_ENZ_hPDE5: NovaScreen (NVS) Enzymatic Assay for human Phosphodiesterase 5 (PDE5) (AID 2283194)).
Summary of the method: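 Recombinant human PDE5 with specific substrate, read 1 h after dosing by fluorescence with electrophoretic mobility-shift separation of substrate and product. Initial single-concentration duplicate screen at 25 uM, actives followed in concentration series; loss of activity versus DMSO.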
CC(C)CCCCCCc1ccc(O)cc1 was tested, and the outcome was “inactive”.
For CSC(=O)c1cccc2nnsc12, the outcome was “inactive”.
In the case of O=C(O)C1(C(=O)Nc2ccc(Cl)cc2Cl)CC1, the AC50 is reported as 13 µM (active).
For c1ccc2[nH]c(-c3cscn3)nc2c1, the AC50 was 11.6 µM (active).
With COC(=O)c1c(Cl)nn(C)c1S(=O)(=O)NC(=O)Nc1nc(OC)cc(OC)n1 the outcome was “inactive”.
In the case of S=C(S)NCCNC(=S)S.[Mn+2].[S-]C([S-])=NCCN=C([S-])[S-].[Zn+2], the AC50 is reported as 12.5 µM (active) and 14.2 µM (active) and the outcome is reported as “inactive”.
For CCOC(=O)c1ccc(O)cc1, the outcome was “inactive”.
With O=C(c1ccc(O)cc1O)c1ccc(O)cc1O the AC50 was 22 µM (active).

What follows are molecules tested against human Phosphodiesterase 10 (PDE10), PDE10A (gene 10846) (UniProt Q9Y233) (assay: NVS_ENZ_hPDE10: NovaScreen (NVS) Enzymatic Assay for human Phosphodiesterase 10 (PDE10) (AID 2283195)).
Summary of the method: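 Fluorescence/mobility-shift readout of PDE10A enzyme activity, taken 1 h post-dosing. Primary screen in duplicate at 25 uM; actives (e.g. ≥30% inhibition) retested as singleton concentration-response, top concentration 50 uM.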
CC(=O)S[C@@H]1CC2=CC(=O)CC[C@]2(C)[C@H]2CC[C@@]3(C)[C@@H](CC[C@@]34CCC(=O)O4)[C@H]12 was tested, and the AC50 was 14.4 µM (active).
With O=C(O)C1(C(=O)Nc2ccc(Cl)cc2Cl)CC1 the AC50 was 34.9 µM (active).
For S=C(S)NCCNC(=S)S.[Mn+2].[S-]C([S-])=NCCN=C([S-])[S-].[Zn+2], the AC50 was 2.41 µM (active) and 17.6 µM (active).
For S=C([S-])NCCNC(=S)[S-].[Mn+2], the AC50 was 25 µM (active).
CCC(C)OC(=O)N1CCCCC1CCO (configuration not stated) was tested, and the outcome was “inactive”.

The molecules below were run against human Phosphoinositide 3-kinase alpha (PI3Ka), PIK3CA (gene 5290) (UniProt P42336) (assay: NVS_ENZ_hPI3Ka: NovaScreen (NVS) Enzymatic Assay for human Phosphoinositide 3-kinase alpha (PI3Ka) (AID 2283196)).
Summary of the method: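 Chemicals were first screened at 25 uM in duplicate, then hits were run as concentration series up to 50 uM. Enzyme activity was measured by fluorescence after mobility-shift separation, with loss of signal relative to DMSO taken as activity.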
CCSC(=O)N(CC(C)C)CC(C)C was tested, and the outcome was “inactive”.
With Oc1ccc(C(c2ccc(O)cc2)C(Cl)(Cl)Cl)cc1 the AC50 was 29.1 µM (active).
For CC(C)(c1ccc(O)cc1)c1ccc(O)cc1, the AC50 was 25.4 µM (active) and the outcome was “inactive”.
S=C(S)NCCNC(=S)S.[Mn+2].[S-]C([S-])=NCCN=C([S-])[S-].[Zn+2] was tested, and the AC50 was 6.63 µM (active) and 14.6 µM (active) and the outcome was “inactive”.
In the case of N#CSCSc1nc2ccccc2s1, the outcome is reported as “inactive”.
For S=C([S-])NCCNC(=S)[S-].[Mn+2], the outcome was “inactive”.

Each molecule was assayed against Serine/threonine-protein phosphatase PP1-alpha catalytic subunit (Homo sapiens) (UniProt P62136) (assay: NVS_ENZ_hPPP1CA: NovaScreen (NVS) Enzymatic Assay for human Protein Phosphatase 1 Aatalytic subunit Alpha (PPP1CA) (AID 2283200)).
Serine/threonine-protein phosphatase PP1-alpha catalytic subunit (Homo sapiens), sequence (P62136 whole entry, looked up): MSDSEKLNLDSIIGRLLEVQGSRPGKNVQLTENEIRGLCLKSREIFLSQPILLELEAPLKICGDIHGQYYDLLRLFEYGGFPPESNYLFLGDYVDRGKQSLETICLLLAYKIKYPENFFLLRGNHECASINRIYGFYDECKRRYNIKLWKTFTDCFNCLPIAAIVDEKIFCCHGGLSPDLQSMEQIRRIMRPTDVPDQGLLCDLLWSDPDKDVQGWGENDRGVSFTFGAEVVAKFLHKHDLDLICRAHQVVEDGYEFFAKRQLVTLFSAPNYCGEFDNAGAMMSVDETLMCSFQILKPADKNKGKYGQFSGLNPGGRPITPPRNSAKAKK
Summary of the method: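 Recombinant enzyme activity read by fluorescence with electrophoretic mobility shift separating substrate from product, 1.33 h after dosing; loss of signal vs DMSO baseline. Primary screen in duplicate at 25 uM; actives retested in concentration-response up to 50 uM.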
In the case of c1ccc(Nc2ccccc2)cc1, the outcome is reported as “inactive”.
In the case of CC(C)CCCCCCc1ccc(O)cc1, the outcome is reported as “inactive”.
With OB(O)O the outcome was “inactive”.
For O=C(O)C1(C(=O)Nc2ccc(Cl)cc2Cl)CC1, the AC50 was 19.7 µM (active).
CN(C)C(=O)Nc1ccc(Cl)c(Cl)c1 was tested, and the outcome was “inactive”.
O=C(Nc1ccc([N+](=O)[O-])cc1Cl)c1cc(Cl)ccc1O was tested, and the outcome was “inactive”.

These molecules were tested against human Protein Tyrosine Phosphatase Non-receptor Type 1 (PTPN1), PTPN1 (gene 5770) (UniProt P18031) (assay: NVS_ENZ_hPTPN1: NovaScreen (NVS) Enzymatic Assay for human Protein Tyrosine Phosphatase Non-receptor Type 1 (PTPN1) (AID 2283201)).
human Protein Tyrosine Phosphatase Non-receptor Type 1 (PTPN1), PTPN1 (gene 5770), sequence (P18031 whole entry, looked up): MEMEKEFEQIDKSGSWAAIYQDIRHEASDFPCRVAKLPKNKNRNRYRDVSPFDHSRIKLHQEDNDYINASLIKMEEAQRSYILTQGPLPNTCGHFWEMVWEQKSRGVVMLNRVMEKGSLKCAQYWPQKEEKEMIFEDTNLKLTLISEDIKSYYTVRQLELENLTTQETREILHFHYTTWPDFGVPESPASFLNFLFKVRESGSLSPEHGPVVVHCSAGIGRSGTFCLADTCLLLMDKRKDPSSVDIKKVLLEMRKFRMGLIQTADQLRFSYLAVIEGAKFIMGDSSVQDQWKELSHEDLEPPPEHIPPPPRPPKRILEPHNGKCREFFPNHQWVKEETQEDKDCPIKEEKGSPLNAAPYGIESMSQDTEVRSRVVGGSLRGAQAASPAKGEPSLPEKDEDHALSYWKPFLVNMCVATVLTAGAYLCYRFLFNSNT
Summary of the method: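 Cell-free fluorogenic-substrate activity assay on recombinant enzyme, read 1.33 h after dosing by fluorescence and electrophoretic mobility shift; loss of signal vs DMSO baseline. Primary screen in duplicate at 25 uM, hits then run in concentration-response up to 50 uM.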
In the case of CC(C)CCCCCCc1ccc(O)cc1, the outcome is reported as “inactive”.
In the case of O=C(O)C1(C(=O)Nc2ccc(Cl)cc2Cl)CC1, the AC50 is reported as 3.82 µM (active).
For S=C(S)NCCNC(=S)S.[Mn+2].[S-]C([S-])=NCCN=C([S-])[S-].[Zn+2], the AC50 was 830 nM (active) and 1.81 µM (active).
For S=C([S-])NCCNC(=S)[S-].[Mn+2], the AC50 was 0.831 µM (active).

These molecules were tested against Tyrosine-protein phosphatase non-receptor type 11 (Homo sapiens) (UniProt Q06124) (assay: NVS_ENZ_hPTPN11: NovaScreen (NVS) Enzymatic Assay for human Protein Tyrosine Phosphatase Non-receptor Type 11 (PTPN11) (AID 2283202)).
Tyrosine-protein phosphatase non-receptor type 11 (Homo sapiens), sequence (Q06124 whole entry, looked up): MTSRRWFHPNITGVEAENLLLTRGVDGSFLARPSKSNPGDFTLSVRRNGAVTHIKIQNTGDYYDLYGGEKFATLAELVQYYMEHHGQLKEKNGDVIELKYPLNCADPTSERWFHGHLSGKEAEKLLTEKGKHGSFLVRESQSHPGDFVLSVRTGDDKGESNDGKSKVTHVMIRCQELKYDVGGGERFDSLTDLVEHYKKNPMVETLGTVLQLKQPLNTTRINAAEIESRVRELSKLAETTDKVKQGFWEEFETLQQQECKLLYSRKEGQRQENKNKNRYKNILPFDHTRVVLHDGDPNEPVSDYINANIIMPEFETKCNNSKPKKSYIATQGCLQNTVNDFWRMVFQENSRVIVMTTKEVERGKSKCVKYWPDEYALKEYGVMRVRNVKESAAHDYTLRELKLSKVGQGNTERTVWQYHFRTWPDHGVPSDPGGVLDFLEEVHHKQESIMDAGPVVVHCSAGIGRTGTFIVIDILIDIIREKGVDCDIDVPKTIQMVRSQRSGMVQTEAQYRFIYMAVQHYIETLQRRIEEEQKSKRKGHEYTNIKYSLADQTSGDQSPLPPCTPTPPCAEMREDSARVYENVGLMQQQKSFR
Summary of the method: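 Recombinant human PTPN11 activity on a fluorescent substrate, with substrate/product separated by electrophoretic mobility shift; read 0.5 h after dosing, loss of signal vs DMSO. Duplicate 25 uM screen, then concentration-response up to 50 uM.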
In the case of CC(C)CCCCCCc1ccc(O)cc1, the outcome is reported as “inactive”.
O=C(O)C1(C(=O)Nc2ccc(Cl)cc2Cl)CC1 was tested, and the AC50 was 6.94 µM (active).
Oc1ccc(C(c2ccc(O)cc2)C(Cl)(Cl)Cl)cc1 was tested, and the outcome was “inactive”.
With S=C(S)NCCNC(=S)S.[Mn+2].[S-]C([S-])=NCCN=C([S-])[S-].[Zn+2] the AC50 was 463 nM (active) and 603 nM (active).
For S=C([S-])NCCNC(=S)[S-].[Mn+2], the AC50 was 0.144 µM (active).

The molecules below were run against Tyrosine-protein phosphatase non-receptor type 12 (Homo sapiens) (UniProt Q05209) (assay: NVS_ENZ_hPTPN12: NovaScreen (NVS) Enzymatic Assay for human Protein Tyrosine Phosphatase Non-receptor Type 12 (PTPN12) (AID 2283204)).
Summary of the method: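 Single-concentration duplicates (25 uM) preceded singleton concentration-response up to 50 uM for chemicals passing threshold. Cell-free recombinant PTPN12 activity was read 1.33 h after dosing via fluorescence after mobility-shift separation; loss of signal versus DMSO.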
For CCCN(CCC)c1c([N+](=O)[O-])cc(C(F)(F)F)c(N)c1[N+](=O)[O-], the outcome was “inactive”.
With O=C(O)C1(C(=O)Nc2ccc(Cl)cc2Cl)CC1 the AC50 was 25 µM (active).
For S=C(S)NCCNC(=S)S.[Mn+2].[S-]C([S-])=NCCN=C([S-])[S-].[Zn+2], the AC50 was 486 nM (active) and 1.35 µM (active).
S=C([S-])NCCNC(=S)[S-].[Mn+2] was tested, and the AC50 was 0.479 µM (active).

What follows are molecules tested against Tyrosine-protein phosphatase non-receptor type 13 (Homo sapiens) (UniProt Q12923) (assay: NVS_ENZ_hPTPN13: NovaScreen (NVS) Enzymatic Assay for human Protein Tyrosine Phosphatase Non-receptor Type 13 (PTPN13) (AID 2283205)).
Tyrosine-protein phosphatase non-receptor type 13 (Homo sapiens), sequence (Q12923 whole entry, looked up): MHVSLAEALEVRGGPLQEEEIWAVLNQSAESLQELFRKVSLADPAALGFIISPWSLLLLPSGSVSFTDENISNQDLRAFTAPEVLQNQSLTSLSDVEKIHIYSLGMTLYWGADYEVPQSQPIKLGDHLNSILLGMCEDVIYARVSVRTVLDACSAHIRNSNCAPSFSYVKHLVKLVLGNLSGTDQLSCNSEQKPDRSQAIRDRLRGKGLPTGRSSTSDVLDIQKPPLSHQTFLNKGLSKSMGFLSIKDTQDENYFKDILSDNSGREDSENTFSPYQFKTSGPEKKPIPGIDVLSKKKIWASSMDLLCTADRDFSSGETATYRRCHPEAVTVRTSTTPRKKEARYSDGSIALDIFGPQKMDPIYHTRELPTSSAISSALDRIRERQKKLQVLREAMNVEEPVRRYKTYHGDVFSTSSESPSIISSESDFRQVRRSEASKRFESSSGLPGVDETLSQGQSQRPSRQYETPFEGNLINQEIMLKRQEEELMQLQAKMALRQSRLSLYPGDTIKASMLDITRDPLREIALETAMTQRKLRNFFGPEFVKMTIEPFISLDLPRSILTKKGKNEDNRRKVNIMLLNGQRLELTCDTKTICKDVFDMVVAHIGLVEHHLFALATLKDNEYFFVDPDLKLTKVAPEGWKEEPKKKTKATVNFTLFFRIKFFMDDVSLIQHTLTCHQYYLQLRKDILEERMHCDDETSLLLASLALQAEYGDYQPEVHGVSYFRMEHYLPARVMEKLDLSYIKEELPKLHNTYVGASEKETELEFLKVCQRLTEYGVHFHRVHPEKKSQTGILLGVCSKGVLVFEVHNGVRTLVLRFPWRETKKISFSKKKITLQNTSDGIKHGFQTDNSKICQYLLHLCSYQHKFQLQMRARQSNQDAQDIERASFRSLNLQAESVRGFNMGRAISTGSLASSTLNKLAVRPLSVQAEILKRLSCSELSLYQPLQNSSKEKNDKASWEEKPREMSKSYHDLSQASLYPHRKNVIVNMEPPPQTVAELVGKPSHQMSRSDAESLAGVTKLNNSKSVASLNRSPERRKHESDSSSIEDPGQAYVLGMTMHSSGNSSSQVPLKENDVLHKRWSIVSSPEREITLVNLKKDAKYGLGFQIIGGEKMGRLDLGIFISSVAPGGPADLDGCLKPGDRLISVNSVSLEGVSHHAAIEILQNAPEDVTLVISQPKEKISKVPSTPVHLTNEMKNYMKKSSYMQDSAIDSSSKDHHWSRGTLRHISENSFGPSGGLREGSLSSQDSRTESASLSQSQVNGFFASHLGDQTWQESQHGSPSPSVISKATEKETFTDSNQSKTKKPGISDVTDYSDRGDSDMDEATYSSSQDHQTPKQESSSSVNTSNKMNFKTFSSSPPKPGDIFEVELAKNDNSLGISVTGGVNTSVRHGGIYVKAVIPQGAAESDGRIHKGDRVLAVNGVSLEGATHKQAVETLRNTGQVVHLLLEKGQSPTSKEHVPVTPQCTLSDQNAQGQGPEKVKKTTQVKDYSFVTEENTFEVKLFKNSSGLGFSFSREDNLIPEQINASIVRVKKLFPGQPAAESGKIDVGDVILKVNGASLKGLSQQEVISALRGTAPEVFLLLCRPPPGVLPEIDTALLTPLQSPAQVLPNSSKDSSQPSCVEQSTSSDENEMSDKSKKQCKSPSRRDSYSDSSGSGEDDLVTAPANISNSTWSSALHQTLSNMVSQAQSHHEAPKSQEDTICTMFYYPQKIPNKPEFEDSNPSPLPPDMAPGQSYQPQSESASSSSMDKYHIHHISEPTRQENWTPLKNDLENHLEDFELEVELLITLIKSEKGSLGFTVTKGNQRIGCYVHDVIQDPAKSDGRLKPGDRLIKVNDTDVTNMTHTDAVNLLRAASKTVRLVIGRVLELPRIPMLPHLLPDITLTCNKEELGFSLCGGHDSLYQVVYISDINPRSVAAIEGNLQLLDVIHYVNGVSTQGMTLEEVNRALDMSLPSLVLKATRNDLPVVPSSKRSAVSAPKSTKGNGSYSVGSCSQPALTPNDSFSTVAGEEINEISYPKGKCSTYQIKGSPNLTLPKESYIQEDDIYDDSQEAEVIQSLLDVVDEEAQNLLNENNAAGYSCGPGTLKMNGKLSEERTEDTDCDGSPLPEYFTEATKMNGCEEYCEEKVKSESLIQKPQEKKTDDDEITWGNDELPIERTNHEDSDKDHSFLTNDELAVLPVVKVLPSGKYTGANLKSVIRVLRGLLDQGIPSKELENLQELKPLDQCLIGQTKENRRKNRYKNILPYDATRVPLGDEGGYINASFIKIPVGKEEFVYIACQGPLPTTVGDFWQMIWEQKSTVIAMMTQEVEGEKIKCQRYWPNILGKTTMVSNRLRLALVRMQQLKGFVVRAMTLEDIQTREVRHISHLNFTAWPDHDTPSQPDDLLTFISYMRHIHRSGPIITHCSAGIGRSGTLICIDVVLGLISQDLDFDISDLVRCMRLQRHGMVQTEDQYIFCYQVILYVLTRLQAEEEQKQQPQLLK
Summary of the method: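 Cell-free assay of recombinant human PTPN13 with a fluorescent substrate, product separated by electrophoretic mobility shift and read 0.5 h after dosing. Primary screen at 25 uM in duplicate, then concentration-response up to 50 uM. Loss of signal fitted against DMSO.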
In the case of CC(C)CCCCCCc1ccc(O)cc1, the outcome is reported as “inactive”.
O=C(O)C1(C(=O)Nc2ccc(Cl)cc2Cl)CC1 was tested, and the AC50 was 3.91 µM (active).
S=C(S)NCCNC(=S)S.[Mn+2].[S-]C([S-])=NCCN=C([S-])[S-].[Zn+2] was tested, and the AC50 was 3.5 µM (active) and 7.66 µM (active) and 4.12 µM (active).
S=C([S-])NCCNC(=S)[S-].[Mn+2] was tested, and the AC50 was 0.594 µM (active).
For O=C(Nc1ccc([N+](=O)[O-])cc1Cl)c1cc(Cl)ccc1O, the AC50 was 18.7 µM (active).
